Results from the supplement of paper PMC10849652.
About 8,800 targets were measured; listed, in parts, are those with a hit and a random draw of the rest. About 0.5% of all pairs of compound and target were hits.

compound: NC(=O)Nc1cc(-c2cccc(F)c2)sc1C(=O)N[C@H]1CCCNC1; assay: log2 fold change, soluble protein after heating vs DMSO (PISA); higher = thermal stabilisation; K562 lysate, 10 uM; active = over 0.2 and 3.5 SD of the protein, either way, in both replicates (recomputed)
Procedure, shortened: (§1)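 Following dounce homogenisation of K562 pellets in PBS pH 7.4 with 1 mM MgCl2, crude extract at 1 mg/mL protein was incubated for 30 min with 10 μM compound. Aliquots were then heated for 3 min over 48°C-58°C and pooled, NP-40 was added to 0.5% at 4°C, and soluble protein was recovered as the supernatant at 21,000xg for 90 min. Channel-sum-equalised TMTpro 16plex LC-MS/MS quantified this protein. Each value, from duplicates, is a log-two fold change in thermal stability relative to solvent controls.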

UniProt P05455, sequence (P05455 whole entry, looked up): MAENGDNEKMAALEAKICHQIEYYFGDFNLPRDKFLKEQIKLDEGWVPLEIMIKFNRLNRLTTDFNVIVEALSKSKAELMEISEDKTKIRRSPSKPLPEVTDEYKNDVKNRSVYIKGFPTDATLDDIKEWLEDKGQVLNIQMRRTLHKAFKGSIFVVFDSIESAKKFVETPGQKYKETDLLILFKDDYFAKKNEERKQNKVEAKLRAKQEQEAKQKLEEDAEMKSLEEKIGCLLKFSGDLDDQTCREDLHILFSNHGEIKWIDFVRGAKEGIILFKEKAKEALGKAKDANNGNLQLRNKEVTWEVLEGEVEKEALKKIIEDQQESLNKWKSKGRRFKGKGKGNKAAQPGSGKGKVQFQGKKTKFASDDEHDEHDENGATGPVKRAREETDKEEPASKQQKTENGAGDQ
UniProt Q86XZ4, sequence (Q86XZ4 whole entry, looked up): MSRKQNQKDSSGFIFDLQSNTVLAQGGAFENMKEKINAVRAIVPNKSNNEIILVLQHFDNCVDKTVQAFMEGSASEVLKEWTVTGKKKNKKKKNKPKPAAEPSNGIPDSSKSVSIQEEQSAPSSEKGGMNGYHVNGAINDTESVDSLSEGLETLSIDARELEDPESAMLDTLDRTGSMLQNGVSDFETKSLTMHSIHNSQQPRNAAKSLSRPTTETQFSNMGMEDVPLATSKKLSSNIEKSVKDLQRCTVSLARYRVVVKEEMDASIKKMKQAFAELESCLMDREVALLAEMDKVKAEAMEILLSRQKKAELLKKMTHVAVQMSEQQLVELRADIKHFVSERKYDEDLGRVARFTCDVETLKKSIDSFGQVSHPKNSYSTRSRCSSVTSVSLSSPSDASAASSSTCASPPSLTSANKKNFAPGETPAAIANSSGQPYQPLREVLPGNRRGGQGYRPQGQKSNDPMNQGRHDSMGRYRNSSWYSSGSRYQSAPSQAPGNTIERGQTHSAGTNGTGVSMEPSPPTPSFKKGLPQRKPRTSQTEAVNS
UniProt P08047, sequence (P08047 whole entry, looked up): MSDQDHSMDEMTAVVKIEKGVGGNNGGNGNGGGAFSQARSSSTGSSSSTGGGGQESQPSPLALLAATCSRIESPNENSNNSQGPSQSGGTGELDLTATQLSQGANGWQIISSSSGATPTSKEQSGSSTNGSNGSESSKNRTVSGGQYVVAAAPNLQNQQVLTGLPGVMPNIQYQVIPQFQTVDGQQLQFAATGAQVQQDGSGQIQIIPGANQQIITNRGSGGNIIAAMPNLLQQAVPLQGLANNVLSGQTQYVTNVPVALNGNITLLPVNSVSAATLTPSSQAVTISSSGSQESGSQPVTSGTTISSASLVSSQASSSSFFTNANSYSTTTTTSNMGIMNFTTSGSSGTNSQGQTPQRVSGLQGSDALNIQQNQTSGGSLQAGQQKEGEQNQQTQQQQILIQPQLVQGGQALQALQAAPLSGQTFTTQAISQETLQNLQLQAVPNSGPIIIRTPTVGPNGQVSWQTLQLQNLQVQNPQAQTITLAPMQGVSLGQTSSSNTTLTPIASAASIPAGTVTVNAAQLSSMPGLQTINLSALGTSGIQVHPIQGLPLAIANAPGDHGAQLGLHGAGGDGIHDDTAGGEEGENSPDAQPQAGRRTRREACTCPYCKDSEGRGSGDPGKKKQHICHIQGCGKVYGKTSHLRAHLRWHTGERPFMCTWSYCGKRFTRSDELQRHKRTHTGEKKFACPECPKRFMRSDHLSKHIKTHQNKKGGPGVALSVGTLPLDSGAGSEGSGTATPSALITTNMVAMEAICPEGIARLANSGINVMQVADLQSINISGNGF
UniProt Q8TBC3, sequence (Q8TBC3 whole entry, looked up): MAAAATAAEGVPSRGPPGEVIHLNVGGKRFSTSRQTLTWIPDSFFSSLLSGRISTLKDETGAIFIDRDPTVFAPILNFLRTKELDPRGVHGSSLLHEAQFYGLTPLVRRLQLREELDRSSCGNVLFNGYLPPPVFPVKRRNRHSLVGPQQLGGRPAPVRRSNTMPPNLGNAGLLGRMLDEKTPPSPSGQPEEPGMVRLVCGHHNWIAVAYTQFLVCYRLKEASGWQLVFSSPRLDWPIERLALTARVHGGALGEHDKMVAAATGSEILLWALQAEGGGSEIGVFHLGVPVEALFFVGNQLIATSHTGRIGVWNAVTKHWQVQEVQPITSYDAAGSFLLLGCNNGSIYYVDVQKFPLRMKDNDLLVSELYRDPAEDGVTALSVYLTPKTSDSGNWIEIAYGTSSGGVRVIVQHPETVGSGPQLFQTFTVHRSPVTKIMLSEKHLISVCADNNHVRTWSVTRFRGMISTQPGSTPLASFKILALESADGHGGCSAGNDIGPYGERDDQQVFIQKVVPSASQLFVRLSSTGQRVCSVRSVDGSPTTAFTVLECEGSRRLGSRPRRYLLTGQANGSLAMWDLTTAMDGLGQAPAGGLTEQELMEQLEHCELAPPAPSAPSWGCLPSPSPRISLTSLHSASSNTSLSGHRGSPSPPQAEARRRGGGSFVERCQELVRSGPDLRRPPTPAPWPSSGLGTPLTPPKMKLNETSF
UniProt Q86US8, sequence (Q86US8 whole entry, looked up): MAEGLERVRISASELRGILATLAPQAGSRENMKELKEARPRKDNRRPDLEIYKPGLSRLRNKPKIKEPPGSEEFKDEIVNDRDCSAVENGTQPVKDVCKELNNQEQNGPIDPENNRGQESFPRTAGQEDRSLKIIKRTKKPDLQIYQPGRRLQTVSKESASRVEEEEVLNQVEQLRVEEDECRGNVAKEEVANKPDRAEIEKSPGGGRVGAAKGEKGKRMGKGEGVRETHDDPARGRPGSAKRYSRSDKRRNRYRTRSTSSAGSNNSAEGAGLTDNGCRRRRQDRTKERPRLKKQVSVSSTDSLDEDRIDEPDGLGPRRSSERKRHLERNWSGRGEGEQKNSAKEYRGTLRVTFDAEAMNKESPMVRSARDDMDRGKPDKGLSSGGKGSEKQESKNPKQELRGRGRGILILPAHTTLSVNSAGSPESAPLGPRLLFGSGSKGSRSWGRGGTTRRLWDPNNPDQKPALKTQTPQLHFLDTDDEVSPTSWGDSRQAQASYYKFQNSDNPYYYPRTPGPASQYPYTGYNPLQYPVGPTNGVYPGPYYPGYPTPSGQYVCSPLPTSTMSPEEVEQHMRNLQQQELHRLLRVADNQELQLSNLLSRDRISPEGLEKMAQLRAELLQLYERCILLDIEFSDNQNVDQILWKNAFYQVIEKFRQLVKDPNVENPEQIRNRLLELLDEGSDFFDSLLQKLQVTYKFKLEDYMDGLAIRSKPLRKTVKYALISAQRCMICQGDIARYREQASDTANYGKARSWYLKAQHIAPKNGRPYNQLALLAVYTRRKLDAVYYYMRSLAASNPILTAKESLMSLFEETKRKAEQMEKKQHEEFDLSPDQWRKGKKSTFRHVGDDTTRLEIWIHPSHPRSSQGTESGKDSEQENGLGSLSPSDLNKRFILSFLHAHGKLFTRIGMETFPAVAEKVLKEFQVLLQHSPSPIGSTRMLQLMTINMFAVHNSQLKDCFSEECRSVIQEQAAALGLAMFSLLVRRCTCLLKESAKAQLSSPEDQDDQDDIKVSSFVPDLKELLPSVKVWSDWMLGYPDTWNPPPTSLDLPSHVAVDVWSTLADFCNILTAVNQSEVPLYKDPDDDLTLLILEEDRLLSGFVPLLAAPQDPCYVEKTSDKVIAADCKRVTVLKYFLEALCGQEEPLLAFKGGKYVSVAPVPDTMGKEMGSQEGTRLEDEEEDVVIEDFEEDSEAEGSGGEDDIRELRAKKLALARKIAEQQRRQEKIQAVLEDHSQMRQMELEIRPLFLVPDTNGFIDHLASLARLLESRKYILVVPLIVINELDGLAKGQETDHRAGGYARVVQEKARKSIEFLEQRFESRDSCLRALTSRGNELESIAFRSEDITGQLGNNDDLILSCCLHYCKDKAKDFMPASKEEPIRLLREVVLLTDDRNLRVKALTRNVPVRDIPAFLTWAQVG
UniProt Q96SB8, sequence (Q96SB8 whole entry, looked up): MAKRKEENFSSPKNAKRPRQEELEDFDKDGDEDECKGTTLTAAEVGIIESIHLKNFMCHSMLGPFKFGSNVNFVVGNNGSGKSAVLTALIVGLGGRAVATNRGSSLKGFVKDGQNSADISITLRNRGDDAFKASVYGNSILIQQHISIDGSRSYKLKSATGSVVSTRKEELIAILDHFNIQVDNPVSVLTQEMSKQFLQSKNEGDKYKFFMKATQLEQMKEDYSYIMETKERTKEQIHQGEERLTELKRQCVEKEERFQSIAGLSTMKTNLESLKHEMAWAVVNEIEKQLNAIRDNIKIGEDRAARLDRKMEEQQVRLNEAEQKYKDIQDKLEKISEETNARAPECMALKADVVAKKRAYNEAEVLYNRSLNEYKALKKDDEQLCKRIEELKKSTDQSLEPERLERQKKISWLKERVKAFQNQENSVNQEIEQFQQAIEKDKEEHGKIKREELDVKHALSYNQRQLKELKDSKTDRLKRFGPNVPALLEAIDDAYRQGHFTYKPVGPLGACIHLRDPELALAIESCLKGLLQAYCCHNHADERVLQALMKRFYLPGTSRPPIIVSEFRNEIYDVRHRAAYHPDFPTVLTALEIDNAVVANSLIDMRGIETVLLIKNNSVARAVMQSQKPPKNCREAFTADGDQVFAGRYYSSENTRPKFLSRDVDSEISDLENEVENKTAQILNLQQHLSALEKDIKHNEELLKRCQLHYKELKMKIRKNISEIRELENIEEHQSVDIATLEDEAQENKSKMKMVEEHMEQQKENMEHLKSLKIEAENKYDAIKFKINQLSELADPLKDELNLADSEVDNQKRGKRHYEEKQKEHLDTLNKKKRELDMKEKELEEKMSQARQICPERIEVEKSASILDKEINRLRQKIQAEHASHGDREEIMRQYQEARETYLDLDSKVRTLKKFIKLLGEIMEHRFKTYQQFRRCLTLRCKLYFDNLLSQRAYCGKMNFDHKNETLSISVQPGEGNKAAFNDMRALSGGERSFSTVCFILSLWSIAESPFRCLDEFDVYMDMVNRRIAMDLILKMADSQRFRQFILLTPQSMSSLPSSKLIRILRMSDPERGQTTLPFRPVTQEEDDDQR
UniProt Q9UJC5, sequence (Q9UJC5 whole entry, looked up): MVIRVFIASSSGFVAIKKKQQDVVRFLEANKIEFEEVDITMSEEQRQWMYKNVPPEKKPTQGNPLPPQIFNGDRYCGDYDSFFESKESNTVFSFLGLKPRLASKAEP

log2 fold change, active:
STK38 (UniProt Q15208) 0.563

log2 fold change, inactive:
SPNS1 (UniProt Q9H2V7) -0.032
SRM (UniProt P19623) 0.041
STOML2 (UniProt Q9UJZ1) 0.018
SFN (UniProt P31947) -0.048
SMC1B isoform 3 (UniProt Q8NDV3) -0.014
STK24 (UniProt B4DR80) 0.187
STAU1 (UniProt O95793) 0.037
SPATS2 (UniProt Q86XZ4) -0.107
SMC4 (UniProt Q9NTJ3) 0.027
SMG6 (UniProt Q86US8) 0.028
SMARCA4 (UniProt P51532) 0.043
SSBP3 (UniProt Q9BWW4) -0.035
STAT2 (UniProt P52630) 0.054
STUB1 (UniProt Q9UNE7) 0.053
SHKBP1 (UniProt Q8TBC3) -0.016
SSB (UniProt P05455) 0.001
SMG7 (UniProt Q92540) 0.054
SMG1 (UniProt Q96Q15) 0.061
SRRT (UniProt Q9BXP5) 0.058
SHC1 isoform 6 (UniProt P29353) -0.036
SH3BGRL2 (UniProt Q9UJC5) 0.009
SP1 (UniProt P08047) -0.02
SHCBP1 (UniProt Q8NEM2) -0.009
SH3BP5L (UniProt Q7L8J4) 0.007
SYNRG (UniProt Q9UMZ2) 0.018
STK26 (UniProt Q9P289) 0.104
SMC2 (UniProt O95347) 0.034
SLC11A2 isoform 3 (UniProt P49281) 0.055
SYF2 (UniProt O95926) -0.016
SMC6 (UniProt Q96SB8) 0.034
SLC29A2 (UniProt Q14542) 0.088
SNAP23 (UniProt O00161) -0.019

compound: NC(=O)c1cnc(N[C@@H]2CCCC[C@@H]2N)nc1Nc1cccc(-n2nccn2)c1; assay: as above
Procedure, shortened: as §1

log2 fold change, inactive:
SPNS1 (UniProt Q9H2V7) 0.013
SRM (UniProt P19623) 0.017
STOML2 (UniProt Q9UJZ1) 0.002
SFN (UniProt P31947) -0.023
SMC1B isoform 3 (UniProt Q8NDV3) -0.005
STK24 (UniProt B4DR80) 0.023
STAU1 (UniProt O95793) 0.001
SPATS2 (UniProt Q86XZ4) -0.005
SMC4 (UniProt Q9NTJ3) 0.009
STK38 (UniProt Q15208) 0.054
SMG6 (UniProt Q86US8) 0.065
SMARCA4 (UniProt P51532) 0.004
SSBP3 (UniProt Q9BWW4) -0.029
STAT2 (UniProt P52630) 0.016
STUB1 (UniProt Q9UNE7) 0.015
SHKBP1 (UniProt Q8TBC3) 0.007
SSB (UniProt P05455) -0.013
SMG7 (UniProt Q92540) -0.067
SMG1 (UniProt Q96Q15) 0
SRRT (UniProt Q9BXP5) 0.016
SHC1 isoform 6 (UniProt P29353) -0.029
SH3BGRL2 (UniProt Q9UJC5) -0.04
SP1 (UniProt P08047) 0.008
SHCBP1 (UniProt Q8NEM2) -0.019
SH3BP5L (UniProt Q7L8J4) 0.013
SYNRG (UniProt Q9UMZ2) 0.026
STK26 (UniProt Q9P289) 0.002
SMC2 (UniProt O95347) 0.017
SLC11A2 isoform 3 (UniProt P49281) -0.042
SYF2 (UniProt O95926) 0.04
SMC6 (UniProt Q96SB8) 0.001
SLC29A2 (UniProt Q14542) -0.037
SNAP23 (UniProt O00161) -0.016

compound: NC1(c2ccc(-c3nc4ccn5c(=O)[nH]nc5c4cc3-c3ccccc3)cc2)CCC1; assay: as above
Procedure, shortened: as §1

log2 fold change, inactive:
SPNS1 (UniProt Q9H2V7) -0.005
SRM (UniProt P19623) 0.045
STOML2 (UniProt Q9UJZ1) -0.003
SFN (UniProt P31947) 0.035
SMC1B isoform 3 (UniProt Q8NDV3) -0.055
STK24 (UniProt B4DR80) -0.005
STAU1 (UniProt O95793) 0.005
SPATS2 (UniProt Q86XZ4) -0.013
SMC4 (UniProt Q9NTJ3) -0.023
STK38 (UniProt Q15208) 0.036
SMG6 (UniProt Q86US8) 0.011
SMARCA4 (UniProt P51532) -0.024
SSBP3 (UniProt Q9BWW4) -0.097
STAT2 (UniProt P52630) -0.016
STUB1 (UniProt Q9UNE7) 0.004
SHKBP1 (UniProt Q8TBC3) -0.096
SSB (UniProt P05455) 0.012
SMG7 (UniProt Q92540) 0.04
SMG1 (UniProt Q96Q15) -0.032
SRRT (UniProt Q9BXP5) -0.023
SHC1 isoform 6 (UniProt P29353) -0.001
SH3BGRL2 (UniProt Q9UJC5) 0.032
SP1 (UniProt P08047) 0.005
SHCBP1 (UniProt Q8NEM2) -0.016
SH3BP5L (UniProt Q7L8J4) -0.033
SYNRG (UniProt Q9UMZ2) -0.079
STK26 (UniProt Q9P289) -0.008
SMC2 (UniProt O95347) -0.003
SLC11A2 isoform 3 (UniProt P49281) 0.111
SYF2 (UniProt O95926) -0.106
SMC6 (UniProt Q96SB8) 0.013
SLC29A2 (UniProt Q14542) -0.021
SNAP23 (UniProt O00161) 0.031
